Experimental data: PubChem BioAssay (NCI)
Compounds without any hit were thinned out: in the full panel of roughly 79,000, 15% have a hit. The source made the active and inactive calls. Rule as the data show it: active = growth inhibition above about 70%; inactive = the rest.

Tests used:
[1] = NCI Yeast Anticancer Drug Screen. Data for the rad50 strain (AID 155);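 also: 0% = growth of vehicle-only cultures of the same strain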; settings: S. cerevisiae rad50 strain growth inhibition, active compounds read high
Outline: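 Relative growth inhibition (compound vs vehicle) was measured in yeast with a defined repair-gene alteration.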

[2] = NCI Yeast Anticancer Drug Screen. Data for the mec2-1 strain (AID 157); settings: S. cerevisiae mec2-1 strain, active compounds read high
Outline: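 Growth inhibition is read against vehicle-treated controls after compound exposure of the mec2-1 yeast strain, which is defective in DNA damage repair or cell cycle control.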

[3] = NCI Yeast Anticancer Drug Screen. Data for the sgs1 mgt1 strain (AID 161);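 also: 0% = growth of cultures given vehicle only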; settings: S. cerevisiae sgs1 mgt1 strain, active compounds read high
Outline: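 Percent growth inhibition was derived by comparing compound-exposed mutant yeast with vehicle-exposed cultures. The strain carries alterations in DNA damage repair.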

[4] = NCI Yeast Anticancer Drug Screen. Data for the cln2 rad14 strain (AID 165);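 also: 0% = growth equal to vehicle treated cultures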; settings: S. cerevisiae cln2 rad14 strain, active compounds read high
Outline: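 Growth inhibition, relative to vehicle-treated controls, is the read-out. The test organism is a yeast strain with defined genetic alterations, cln2 rad14.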

[5] = NCI Yeast Anticancer Drug Screen. Data for the bub3 strain (AID 167); settings: S. cerevisiae bub3 mutant strain, active compounds read high
Outline: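 Screening used yeast with an engineered genetic alteration affecting cell cycle control. Compound-exposed cultures were compared with vehicle cultures, and reduced growth was taken as inhibition.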

[6] = NCI Yeast Anticancer Drug Screen. Data for the mlh1 rad18 strain (AID 175); settings: S. cerevisiae mlh1 rad18 strain growth inhibition, active compounds read high
Outline: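 Cells of a genetically altered yeast strain, deficient in DNA damage repair, were treated with compound. Their growth was then compared with that of vehicle-treated cultures to give inhibition.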

[7] = at 5.0 µM (retest, dose inferred, filed as 0.5)
[8] = at 50.0 µM (retest, dose inferred, filed as 5.0)

Measured: growth inhibition

CCN(CC)CCNc1ccc(OC)c2cccnc12
inactive: [1]; [7] 15% | [1]; [8] 30% | [2]; [7] 1% | [2]; [8] 9% | [3]; [7] 8% | [3]; [8] 16% | [4]; [7] 5% | [4]; [8] -2% | [5]; [7] 10% | [5]; [8] 16% | [6]; [7] 17% | [6]; [8] 25%
active: [1]; at 50.0 µM 99.3% | [2]; at 50.0 µM 99.4% | [3]; at 50.0 µM 99.3% | [4]; at 50.0 µM 98% | [5]; at 50.0 µM 99.5% | [6]; at 50.0 µM 98.8%

O=C(Nc1ccc(Cl)cc1)c1cccc([N+](=O)[O-])c1O
inactive: [1]; [7] 9% | [1]; [8] 13% | [1]; at 50.0 µM 32.8% | [2]; [7] 5% | [2]; [8] 11% | [2]; at 50.0 µM -8.45% | [3]; [7] 8% | [3]; [8] 11% | [4]; [7] -3% | [4]; [8] 34% | [4]; at 50.0 µM -22% | [5]; [7] 6% | [5]; [8] 10% | [5]; at 50.0 µM -5% | [6]; [7] 7% | [6]; [8] 16% | [6]; at 50.0 µM 11.2%
active: [3]; at 50.0 µM 70.8%

CCCCCCCCCC1OCC(C)O1 (stereo not given)
inactive: [1]; [7] 3% | [1]; [8] 30% | [1]; at 50.0 µM 53% | [2]; [7] 3% | [2]; [8] 30% | [2]; at 50.0 µM 44.6% | [3]; [7] -2% | [3]; [8] 38% | [4]; [7] 6% | [4]; [8] 17% | [4]; at 50.0 µM 4% | [5]; [7] 7% | [5]; [8] 36% | [5]; at 50.0 µM 7.7% | [6]; [7] 4% | [6]; [8] 62% | [6]; at 50.0 µM 61.2%
active: [3]; at 50.0 µM 73.2%

NC(=O)Nc1cc(=O)[nH]c(=S)[nH]1
inactive: [1]; [7] -2% | [1]; [8] -2% | [1]; at 50.0 µM 6.9% | [2]; [7] 4% | [2]; [8] -1% | [2]; at 50.0 µM 8.65% | [3]; [7] 0% | [3]; [8] 0% | [3]; at 50.0 µM -9.9% | [4]; [7] -1% | [4]; [8] -5% | [4]; at 50.0 µM 5.05% | [5]; [7] -1% | [5]; [8] -4% | [5]; at 50.0 µM 42.4% | [6]; [7] -3% | [6]; [8] -2% | [6]; at 50.0 µM -23.1%

COc1cc(NCCCCCNC2CCCCC2)c2ncccc2c1
active: [1]; at 50.0 µM 83.2% | [3]; at 50.0 µM 74.1% | [5]; at 50.0 µM 83.6% | [6]; at 50.0 µM 74.2%
inactive: [1]; [7] 2% | [1]; [8] 64% | [2]; [7] -4% | [2]; [8] 17% | [2]; at 50.0 µM 46.5% | [3]; [7] 21% | [3]; [8] 63% | [4]; [7] 7% | [4]; [8] 32% | [4]; at 50.0 µM 19.9% | [5]; [7] 14% | [5]; [8] 57% | [6]; [7] -18% | [6]; [8] 27%

COc1cccc2c1OC(c1ccc(C#N)cc1)C([N+](=O)[O-])=C2 (stereo not given)
active: [1]; [7] 84% | [1]; [8] 97% | [1]; at 50.0 µM 86.2% | [2]; [7] 84% | [2]; [8] 98% | [2]; at 50.0 µM 90.8% | [3]; [7] 87% | [3]; [8] 98% | [3]; at 50.0 µM 87.2% | [4]; [8] 97% | [4]; at 50.0 µM 89.8% | [5]; [7] 74% | [5]; [8] 98% | [5]; at 50.0 µM 89.8% | [6]; [7] 92% | [6]; [8] 98% | [6]; at 50.0 µM 83.5%
inactive: [4]; [7] 47%

CSC(=S)N/N=C\C(C)=N/N=C(N)N
active: [1]; [8] 92% | [1]; at 50.0 µM 94% | [2]; [8] 93% | [2]; at 50.0 µM 74.5% | [3]; [8] 92% | [3]; at 50.0 µM 85.4% | [4]; [8] 89% | [5]; [8] 92% | [5]; at 50.0 µM 86.4% | [6]; [8] 90% | [6]; at 50.0 µM 93.7%
inactive: [1]; [7] 14% | [2]; [7] 16% | [3]; [7] 53% | [4]; [7] -14% | [4]; at 50.0 µM 18.9% | [5]; [7] -4% | [6]; [7] 30%

c1ccc(-n2c3ccccc3c3ccccc32)cc1
inactive: [1]; [7] 4% | [1]; [8] 11% | [2]; [7] 4% | [2]; [8] 3% | [3]; [7] 1% | [3]; [8] 9% | [4]; [7] 1% | [4]; [8] -12% | [4]; at 50.0 µM 37.9% | [5]; [7] 5% | [5]; [8] 21% | [6]; [7] -1% | [6]; [8] 11%
active: [1]; at 50.0 µM 86.7% | [2]; at 50.0 µM 82.2% | [3]; at 50.0 µM 88.2% | [5]; at 50.0 µM 88.2% | [6]; at 50.0 µM 84.5%

O=c1c2c(F)c(F)c(F)c(F)c2sc2nccn12
active: [1]; [8] 100% | [1]; at 50.0 µM 89% | [2]; [8] 100% | [2]; at 50.0 µM 91.2% | [3]; [8] 99% | [3]; at 50.0 µM 84.8% | [4]; [8] 99% | [4]; at 50.0 µM 90.2% | [5]; [8] 100% | [5]; at 50.0 µM 89.5% | [6]; [8] 99% | [6]; at 50.0 µM 86.8%
inactive: [1]; [7] 15% | [2]; [7] 40% | [3]; [7] 2% | [4]; [7] 5% | [5]; [7] 27% | [6]; [7] 46%

C=CCNCCC1CCCCCC1
inactive: [1]; [7] 7% | [2]; [7] 6% | [3]; [7] 7% | [3]; at 50.0 µM 49.1% | [4]; [7] 5% | [4]; at 50.0 µM 8.8% | [5]; [7] 7% | [6]; [7] 4%
active: [1]; [8] 97% | [1]; at 50.0 µM 96.6% | [2]; [8] 97% | [2]; at 50.0 µM 97.5% | [3]; [8] 98% | [4]; [8] 96% | [5]; [8] 97% | [5]; at 50.0 µM 97.7% | [6]; [8] 97% | [6]; at 50.0 µM 96.5%
